Measurements published in PubChem BioAssay AID504727 (Broad Institute, 2011).
A number with no mark means an inactive call. The source made the active and inactive calls.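 How the source made its calls: active means fitted half-maximal concentration AC50 at or below ten times the highest valid tested dose, with signal falling as DNA is displaced (actives reach about 34 µM in these data); inconclusive means flat fit at moderate signal loss, or poor fit quality; inactive means the rest, including signal rising instead of falling.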

Experiment: acridine orange-DNA binding displacement – biochemical, fluorescence polarization, cherry-picked samples, set 2, artefact control for KSHV LANA DNA-binding inhibitor project, dose response (AID 504727);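 on activity change, negative = DNA displacement: 0% = median of neutral control wells and -100% = mitoxantrone positive control wells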
Details: series mostly up to 35 µM; activity change, negative = DNA displacement: at the top concentration

| Compound | activity change, negative = DNA displacement [%] | AC50 |
| --- | --- | --- |
| Cc1ccc(N2CC(C(=O)Nc3nnc(SCC(=O)Nc4nc(C)cs4)s3)CC2=O)cc1 (stereo not drawn) | 0.01 | – |
| COc1ccc(C(C)=O)cc1CN(C)C | 3.98 | – |
| Cc1ccc(C)c(OCC(=O)N(Cc2nnc(-c3ccccc3Cl)o2)C2CC2)c1 | 1.6 | – |
| Nc1c(/C=C2/C=CC(=O)C(O)=C2)c(=O)nc2sc(CC(=O)N3CCCC3)nn12 | 5.34 | – |
| CN(N=Nc1ccc([N+](=O)[O-])cc1)c1ccccc1 | – | 11 µM (active) |
| Cc1cc2nc3c(=O)n(C4CCCCC4)c(=O)[nH]c3nc2cc1N | – | 10.6 µM (active) |
| COC(=O)C(NC(=O)C(C)NC(=O)OCc1ccccc1)C(C)C (stereo not drawn) | – | > 35 µM |
| CN(c1ccccc1)S(=O)(=O)c1cccc(NS(=O)(=O)c2cccc(C(=O)O)c2)c1 | -1.7 | – |
| O=C(CN1C(=O)/C(=C/c2ccco2)SC1=S)Nc1ccc(C(=O)O)c(O)c1 | 5.32 | – |
| CCOC(=O)[C@H]1[C@H]2COc3cc(OC)ccc3[C@@H]2N2C(=O)CN(Cc3ccc(OC)cc3)C(=O)[C@@]12C | -0.624 | – |
| Nc1nc(SCC(=O)N2CCCCC2)[nH]c(=O)c1NC(=O)c1cccs1 | 0.545 | – |
| COc1cccc2c1NC(C(=O)O)C1CC=CC21 (stereo not drawn) | 3.22 | – |
| O=C1C=CC2=C3c4cc(O)c(O)cc4CC3(O)COC2=C1O (stereo not drawn) | -14.1 | – |
| CC(C)C(=O)N1CCN(c2ccccc2NC(=S)NC(=O)c2ccco2)CC1 | 1.99 | – |
| CCCCn1c(N)c(N(CCOC)C(=O)c2cc(C)oc2C)c(=O)[nH]c1=O | -2.07 | – |
| CSC(=NS(=O)(=O)c1ccc(N)cc1)NS(=O)(=O)c1cccs1 | 5.36 | – |
| COc1ccc2ccccc2c1C(O)c1nccn1C (stereo not drawn) | – | 4.01 µM (active) |
| O=c1nc(N2CCOCC2)ccn1-c1nc(-c2ccccc2)sc1-c1ccccc1 | -4.48 | – |
| CCn1c(CN2CCCCC2)nc2cc(S(=O)(=O)N3CCCCC3)ccc21 | 7.06 | – |

| Compound | activity change, negative = DNA displacement [%] | AC50 |
| --- | --- | --- |
| CCN(c1ccc(C)cc1C)S(=O)(=O)c1nnc(NC(=O)c2ccco2)s1 | 7.43 | – |
| CCN(CC)CCCNc1ccc2ncn3c4ccc(O)cc4c(=O)c1c23 | – | 6.91 µM (active) |
| COc1ccc(C2(CNC(=O)CCC(=O)O)CCCC2)cc1OC | -1.24 | – |
| COc1cc(OC)cc(-c2c(-c3ccsc3)c3cc(Br)ccc3n2C)c1 | 2.88 | – |
| CCCc1nnc(NC(=O)CCC(=O)NCc2ccc(OC)cc2)s1 | 0.474 | – |
| COc1ccc(NC(=O)NS(=O)(=O)c2ccc(C)cc2)cn1 | -15 | – |
| O=C(O)CC(C(=O)O)N1C(=O)/C(=C/C=C/c2ccco2)SC1=S (stereo not drawn) | 5.71 | – |
| Nc1nnc(CC(=O)N/N=C/c2cc([N+](=O)[O-])cc(Br)c2O)s1 | 10.9 | – |
| Cc1cccc(NC(=O)CN2C(=O)NC(C)(c3ccc4ccccc4c3)C2=O)n1 (stereo not drawn) | 1.9 | – |
| COc1ccc2noc3c2c1C(=O)c1ccccc1-3 | – | 0.241 µM (active) |
| O=C(CCNc1ccc(Cc2ccncc2)cc1)c1cccc([N+](=O)[O-])c1 | -1.92 | – |
| COc1ccccc1CNC(=O)CCS(=O)(=O)c1cccs1 | -4.89 | – |
| Nc1cccc(N2C(=O)c3cccc4c(N)ccc(c34)C2=O)c1 | – | 5.76 µM (active) |
| COCCN(CCOC)Cc1c(O)ccc2c1O/C(=C\c1ccco1)C2=O | – | 27.5 µM (active) |
| COc1cccc(OC)c1C(=O)Nc1cc(C)on1 | 1.43 | – |
| O=C(CSc1nc2ccccc2[nH]1)Nc1cccc(S(=O)(=O)N2CCOCC2)c1 | 3.04 | – |
| Cc1cc(C(F)(F)F)c2c(N)c(C(=O)Nc3cc(C)on3)sc2n1 | -2.86 | – |
| Cc1cc(S(=O)(=O)NC2CCN(Cc3ccccc3)CC2)c(C)cc1Cl | 5.78 | – |
| O=C(O)CN1C(=O)/C(=C\c2cc(Br)ccc2OCc2ccc([N+](=O)[O-])cc2)SC1=S | 5.9 | – |
